Screening results: PubChem BioAssay, National Center for Advancing Translational Sciences (NCATS)
ELG1 genotoxic = induces genotoxicity in HEK293T cells with luciferase-tagged ELG1. HEK293T ELG1-luciferase reporter, luminescence, 16 h. 330,000 tested, 1.3% active. Potency, µM (titrated, usually from 46 µM), actives largely listed as activators; note: nearly all actives have a fitted effect of over 60% in size
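Quantitative HTS format in 1536-well plates. HEK293T ELG1-luciferase reporter cells receive test compound and are incubated 16 hr at 37 °C, 5% CO2; ONE-Glo added, 30 min room temperature, then luminescence read.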
Rab9 prom act = activates the Rab9 promoter | Huh7 Rab9 promoter-luciferase reporter, luminescence, 24 h | Potency, µM (top dose mostly 9.22 µM), most hits filed as activators | 320,000 tested, 2.8% active | AID 485297; note: nearly all actives have a fitted effect of over 60% in size
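Luminescence from Amplite-detected luciferase (10 minutes, ambient) reports Rab9 promoter activation. Before that, stable Rab9-luciferase Huh7 cells (1500/well, reduced-serum OP-MEM I plus 10% FBS) were exposed to compound for 24 hours at 37C.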
NPC1 promoter act = activates the NPC1 promoter | Huh7 NPC1 promoter luciferase reporter, 24 h | Potency, µM (top dose mostly 9.22 µM), hits mostly activators | 320,000 tested, 2.4% active | AID 485313; note: nearly all actives have a fitted effect of over 60% in size
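Compounds in DMSO were transferred onto Huh7 NPC1-luciferase reporter cells pre-incubated 2 h; after 24 h at 37 °C, Amplite reagent was dispensed and luminescence recorded 10 min later.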
uPA generation = blocks generation of uPA at the cell surface; cell surface uPA generation assay, qHTS; Potency, µM (series often up to 38.3 µM), hits mostly inhibitors; 330,000 tested, 0.31% active; active = well fitted inhibition curve with a large enough effect; inconclusive = small, poorly fitted or top-dose-only effect; inactive = no such curve, though single readings can be large or run the other way; tested in mouse RAW 264.7 cells; note: nearly all actives have a fitted effect of over 55% in size
SMN2 splice enh = SMN2 splice variant enhancement; HEK293 SMN2-luciferase splicing reporter, luminescence, 30-36 h; Potency, µM (highest dose often 46.1 µM), usual class: activators; 210,000 tested, 2.8% active; AID 1458; note: nearly all actives have a fitted effect of over 55% in size
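HEK293 cells carry an SMN2 minigene-luciferase reporter in which exon 7 inclusion puts luciferase in frame. Cells were seeded at 2000 cells/well, attached for 10-12 hours, then exposed to compounds for 30-36 hours at 37C before ONE-Glo luminescence.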
FLuc modulator = firefly luciferase modulation, counter-screen for miR-21 project; P08659; purified FLuc, Km substrates, luminescence inhibition; Potency, µM (highest dose often 57.5 µM), hits mostly inhibitors; 360,000 tested, 6.9% active; AID 588342; note: nearly all actives have a fitted effect of over 55% in size
Target sequence (P08659 whole entry, looked up): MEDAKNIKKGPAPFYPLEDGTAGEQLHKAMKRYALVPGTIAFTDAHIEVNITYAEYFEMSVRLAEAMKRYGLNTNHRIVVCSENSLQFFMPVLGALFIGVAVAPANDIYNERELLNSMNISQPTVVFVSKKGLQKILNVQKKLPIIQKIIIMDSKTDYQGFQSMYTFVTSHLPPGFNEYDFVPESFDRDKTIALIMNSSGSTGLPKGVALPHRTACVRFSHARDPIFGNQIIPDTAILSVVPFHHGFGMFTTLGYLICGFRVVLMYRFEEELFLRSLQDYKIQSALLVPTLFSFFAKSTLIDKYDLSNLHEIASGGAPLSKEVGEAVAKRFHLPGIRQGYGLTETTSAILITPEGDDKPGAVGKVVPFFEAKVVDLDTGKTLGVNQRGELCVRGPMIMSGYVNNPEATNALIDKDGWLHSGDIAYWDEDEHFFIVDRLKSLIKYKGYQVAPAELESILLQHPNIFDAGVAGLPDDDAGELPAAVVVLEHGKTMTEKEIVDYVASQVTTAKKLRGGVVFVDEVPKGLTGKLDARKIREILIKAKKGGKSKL
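Biochemical qHTS of compounds, final roughly 60 µM downward over six points, against 10 nM purified firefly luciferase using Km concentrations of substrates (10 uM D-luciferin, 10 uM ATP) in Tris acetate pH 7.5 buffer; luminescence output.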
Hits are given with their value; [ ] = dose if it differs, or a comment. Hits are enriched below; roughly 7.3% of the tested compounds scored in any of these assays. Unless noted, calls come from the whole dose curve; as a rule, active = well fitted curve in the direction sought with a large enough effect; inconclusive = small, poorly fitted or top-dose-only effect, or another doubt; inactive = no such curve, though single readings can be large; an effect the other way counts as inactive or inconclusive.

CCN(CC)CCOc1c(Br)ccc2c1sc1nc3n(c(=O)c12)CCC3 was read as ELG1 genotoxic inconclusive, Rab9 prom act inactive, NPC1 promoter act inactive, uPA generation inactive, SMN2 splice enh inactive and FLuc modulator inactive.
`Cc1ccc(Cl)cc1N1CCN(C(=O)c2ccc(NC(=O)c3nsc4ccccc34)cc2)CC1` gave FLuc modulator 6µM.
`CC(C)CC(NC(=O)C(CO)NC(=O)C1CCC(=O)N1)C(N)=O` (centres undefined) gave ELG1 genotoxic inactive, Rab9 prom act inactive, NPC1 promoter act inactive, uPA generation inactive, SMN2 splice enh inactive and FLuc modulator inactive.
Screening COc1ccccc1C(=O)OCC(=O)N1CCC(Cc2ccccc2)CC1 returned ELG1 genotoxic inactive, Rab9 prom act inactive, NPC1 promoter act inactive, uPA generation inactive and FLuc modulator 17µM.
Screening CN1CCCC1CCNc1ccc2c(=O)c3ccccc3oc2c1 (centres undefined) returned ELG1 genotoxic inconclusive, Rab9 prom act inconclusive, NPC1 promoter act inconclusive, uPA generation inconclusive and FLuc modulator 10.7µM.
For COc1cc([N+](=O)[O-])ccc1NC(=S)N1CCOCC1 the results were ELG1 genotoxic inactive, Rab9 prom act inactive, NPC1 promoter act inactive, uPA generation inactive and FLuc modulator inactive.
COc1ccc(-c2coc3cc(O[C@@H]4O[C@H](CO)[C@@H](O)[C@H](O)[C@H]4O)c(OC)cc3c2=O)cc1 was read as ELG1 genotoxic inconclusive and uPA generation inactive.
Screening COc1cc(/C=N/Nc2ccccn2)cc(OC)c1O returned ELG1 genotoxic inactive, Rab9 prom act inactive, NPC1 promoter act inactive, uPA generation inactive, SMN2 splice enh inactive and FLuc modulator 12µM.
Cn1ccs/c1=N\C(=O)Nc1cccc(Cl)c1 was read as ELG1 genotoxic 5.17µM, Rab9 prom act 0.708µM, NPC1 promoter act 0.891µM, uPA generation inconclusive and FLuc modulator 7.57µM.
Screening CCNC(=S)NNC(=O)c1ccoc1C returned ELG1 genotoxic inactive, Rab9 prom act inactive, NPC1 promoter act inactive, uPA generation inactive, SMN2 splice enh inactive and FLuc modulator inactive.
Screening COc1cc(OC)cc(-c2cc3nc(C)c(CCC(=O)O)c(C)n3n2)c1 returned ELG1 genotoxic inactive, Rab9 prom act inactive, NPC1 promoter act inactive, uPA generation inactive, SMN2 splice enh inactive and FLuc modulator 15.1µM.
Screening NC(=O)C1CCN(c2nc(-c3ccc4c(c3)OCCO4)cs2)CC1 returned ELG1 genotoxic inactive, Rab9 prom act 2.82µM, NPC1 promoter act 1.41µM, uPA generation inactive and FLuc modulator 4.78µM.
`Cc1ccc([N+](=O)[O-])cc1NC(=O)c1ccc(C(C)(C)C)cc1` gave ELG1 genotoxic inactive, Rab9 prom act inactive, NPC1 promoter act inactive, uPA generation inactive, SMN2 splice enh inactive and FLuc modulator inconclusive.
`O=C(N/N=C/c1cccc(OC(=O)c2ccc3c(c2)OCO3)c1)c1cncc(Br)c1` gave ELG1 genotoxic inactive, Rab9 prom act inconclusive, NPC1 promoter act inactive, uPA generation inactive, SMN2 splice enh 15.8µM and FLuc modulator inactive.
`O=C(Nc1ccc(S(=O)(=O)Nc2cnc3ccccc3n2)cc1)c1ccccc1Br` gave ELG1 genotoxic inactive, Rab9 prom act inactive, NPC1 promoter act inactive, uPA generation inactive and FLuc modulator inactive.
For CCOc1ccc(CNS(=O)(=O)c2c(C(=O)N3CCCCCC3)c(C)n(C)c2C)cc1OC the results were FLuc modulator inactive.
Screening Cc1ccc(-c2cc3ncc(C#N)c(N)n3n2)cc1 returned ELG1 genotoxic inconclusive, Rab9 prom act 2.82µM, NPC1 promoter act 2.82µM, uPA generation inactive, SMN2 splice enh inconclusive and FLuc modulator inactive.
For Cc1ccc(NC(=O)CSc2ncn[nH]2)c([N+](=O)[O-])c1 the results were ELG1 genotoxic inactive and uPA generation inactive.
CCCCn1nc2cc(C(=O)NCCc3cccs3)ccc2c1OCC was read as ELG1 genotoxic inactive, Rab9 prom act inactive, NPC1 promoter act inconclusive, uPA generation inactive, SMN2 splice enh inactive and FLuc modulator inactive.
For COc1cccc(OC)c1C(=O)NC(=S)Nc1ccc2c(c1)OCCO2 the results were ELG1 genotoxic inconclusive, Rab9 prom act inactive, NPC1 promoter act inactive, uPA generation inactive, SMN2 splice enh inactive and FLuc modulator 21.3µM.
For N#CCCN1C(=O)C2(OCCO2)c2ccccc21 the results were ELG1 genotoxic inactive, Rab9 prom act inactive, NPC1 promoter act inactive, uPA generation inactive and FLuc modulator inactive.
`CCc1ccc(OCc2cnc(Cl)s2)cc1` gave ELG1 genotoxic inconclusive, Rab9 prom act inactive, NPC1 promoter act inactive, uPA generation inactive, SMN2 splice enh inactive and FLuc modulator 21.3µM.
COc1ccc(C(=O)Nc2nc(-c3cccs3)cs2)cc1 was read as uPA generation inactive, SMN2 splice enh inactive and FLuc modulator 6.7µM.
Screening COc1ccccc1Oc1ccc(N/C=C/C(=O)c2ccc(C)o2)cc1 returned ELG1 genotoxic inactive, Rab9 prom act inconclusive, NPC1 promoter act inconclusive, uPA generation inactive, SMN2 splice enh inactive and FLuc modulator 7.6µM.
O=C(NC(=S)Nc1cccc2c(O)cccc12)c1ccco1 was read as ELG1 genotoxic inactive, Rab9 prom act inactive, NPC1 promoter act inactive, uPA generation inactive and FLuc modulator 21.3µM.
For c1ccc(-n2ncc3c(N4CCCCC4)ncnc32)cc1 the results were ELG1 genotoxic 0.46µM, Rab9 prom act inconclusive, NPC1 promoter act 0.32µM, uPA generation 1.6µM, SMN2 splice enh inactive and FLuc modulator 0.27µM.
O=C(Nc1ccccc1)N1CCOCC1 was read as ELG1 genotoxic inactive, Rab9 prom act inactive, NPC1 promoter act inactive, uPA generation inactive, SMN2 splice enh inactive and FLuc modulator inactive.
CCOC(=O)CSc1nc2ccccc2c(=O)n1CCc1ccc(OC)c(OC)c1 was read as FLuc modulator inactive.
CCS(=O)(=O)c1ncc(N(Cc2ccco2)Cc2ccccc2F)c(C(=O)Nc2cccc(Cl)c2)n1 was read as FLuc modulator inactive.
Screening O=C1CC(c2nc3ccccc3[nH]2)CN1c1ccccc1 (centres undefined) returned ELG1 genotoxic inactive, Rab9 prom act inactive, NPC1 promoter act inactive, uPA generation inactive, SMN2 splice enh inactive and FLuc modulator inactive.
For Cc1c(Br)c([N+](=O)[O-])nn1CC(=O)Nc1cccc2nonc12 the results were ELG1 genotoxic inactive, Rab9 prom act inactive, NPC1 promoter act inactive, uPA generation inactive, SMN2 splice enh inactive and FLuc modulator inactive.
